Laboratory results reported in PubChem BioAssay (NCI).
About 79,000 compounds went through this panel and 15% of them were active in at least one assay; those are over-represented in the sample as a whole. The source made the active and inactive calls. No stated cut-off is given here; in the data, active means growth inhibition above about 70%; inactive means the rest.

How the values were obtained:
[1] = NCI Yeast Anticancer Drug Screen. Data for the rad52 strain (AID 147);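 further: 0% = growth of vehicle-treated control cultures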; conditions: S. cerevisiae rad52 mutant growth inhibition, stronger effect = higher value
Procedure, shortened: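 Screen used a yeast mutant impaired in DNA repair. After compound exposure, growth was measured. Values reflect inhibition compared with vehicle-treated cells.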

[2] = NCI Yeast Anticancer Drug Screen. Data for the wt1 strain (AID 149);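 further: 0% = growth of vehicle-treated wt1 cultures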; conditions: S. cerevisiae wt1 strain (SPY 50644) growth inhibition, stronger effect = higher value
Procedure, shortened: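 wt1 strain grown with compound or vehicle; inhibition taken from the growth difference.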

[3] = NCI Yeast Anticancer Drug Screen. Data for the rad50EPP+ strain (AID 151);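 further: 0% = growth of vehicle-treated control cultures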; conditions: S. cerevisiae rad50 mutant strain, stronger effect = higher value
Procedure, shortened: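 Exposing the rad50EPP+ strain to each compound, growth was compared with vehicle-only cultures to give inhibition.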

[4] = NCI Yeast Anticancer Drug Screen. Data for the mgt1 strain (AID 153); conditions: S. cerevisiae mgt1 mutant growth inhibition, stronger effect = higher value
Procedure, shortened: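 Genetically defined yeast (mgt1) treated with compound; inhibition of growth expressed against vehicle-treated controls.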

[5] = NCI Yeast Anticancer Drug Screen. Data for the rad50 strain (AID 155);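 further: 0% = growth of vehicle-only cultures of the same strain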; conditions: S. cerevisiae rad50 strain growth inhibition, stronger effect = higher value
Procedure, shortened: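 DNA repair mutant yeast, compound exposure, growth read-out; inhibition is taken relative to vehicle.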

[6] = NCI Yeast Anticancer Drug Screen. Data for the mec2-1 strain (AID 157); conditions: S. cerevisiae mec2-1 strain, stronger effect = higher value
Procedure, shortened: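 Readout is yeast growth inhibition, normalised to vehicle-treated controls, in the mec2-1 strain exposed to compound.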

[7] = NCI Yeast Anticancer Drug Screen. Data for the rad14 strain (AID 159);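 further: 0% = growth of vehicle-treated control cultures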; conditions: S. cerevisiae rad14 strain growth inhibition, stronger effect = higher value
Procedure, shortened: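 DNA repair-defective yeast, compound-exposed; % growth inhibition derived by comparison with vehicle-treated controls.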

[8] = NCI Yeast Anticancer Drug Screen. Data for the sgs1 mgt1 strain (AID 161);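 further: 0% = growth of cultures given vehicle only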; conditions: S. cerevisiae sgs1 mgt1 strain, stronger effect = higher value
Procedure, shortened: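 Yeast cells carrying a defined DNA-repair defect were exposed to test compounds. Growth inhibition was measured relative to vehicle-treated controls.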

[9] = NCI Yeast Anticancer Drug Screen. Data for the CLN2oe strain (AID 163);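 further: 0% = growth of vehicle-only control cultures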; conditions: S. cerevisiae CLN2oe strain, stronger effect = higher value
Procedure, shortened: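 Values reflect how much compound exposure reduced yeast growth, referenced to vehicle-exposed cells. Assay organism is a strain with a defined genetic change affecting cell-cycle control.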

[10] = NCI Yeast Anticancer Drug Screen. Data for the cln2 rad14 strain (AID 165);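 further: 0% = growth equal to vehicle treated cultures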; conditions: S. cerevisiae cln2 rad14 strain, stronger effect = higher value
Procedure, shortened: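 Relative to vehicle controls, growth inhibition of compound-treated cln2 rad14 yeast was recorded.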

[11] = NCI Yeast Anticancer Drug Screen. Data for the bub3 strain (AID 167); conditions: S. cerevisiae bub3 mutant strain, stronger effect = higher value
Procedure, shortened: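 In this screen, a yeast mutant lacking normal mitotic checkpoint function is challenged with compound. Relative growth versus vehicle gives the inhibition value.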

[12] = NCI Yeast Anticancer Drug Screen. Data for the wt2 strain (AID 169);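 further: 0% = growth of vehicle-treated yeast cultures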; conditions: S. cerevisiae wt2 strain growth inhibition, stronger effect = higher value
Procedure, shortened: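 Values express reduction in yeast growth under compound treatment, referenced to vehicle-treated cells.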

[13] = NCI Yeast Anticancer Drug Screen. Data for the mlh1 strain (AID 171);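 further: 0% = growth of vehicle-treated control cultures of the same strain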; conditions: S. cerevisiae mlh1 strain growth inhibition, stronger effect = higher value
Procedure, shortened: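 Steps: expose the defined-mutant yeast strain to compound; expose a parallel culture to vehicle; measure growth; express compound effect as inhibition relative to the vehicle culture.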

[14] = NCI Yeast Anticancer Drug Screen. Data for the sgs1 strain (AID 173);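 further: 0% = growth of vehicle-only control cultures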; conditions: S. cerevisiae sgs1 mutant, stronger effect = higher value
Procedure, shortened: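 Treat defined-mutant yeast with compound; measure growth; calculate inhibition relative to vehicle-treated cells.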

[15] = NCI Yeast Anticancer Drug Screen. Data for the mlh1 rad18 strain (AID 175); conditions: S. cerevisiae mlh1 rad18 strain growth inhibition, stronger effect = higher value
Procedure, shortened: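 Test agents were incubated with a yeast strain of defined genotype (DNA damage repair defect). Inhibition of growth was derived by comparison with vehicle-exposed cultures.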

[16] = NCI Yeast Anticancer Drug Screen. Data for the rad18 strain (AID 177); conditions: S. cerevisiae rad18 mutant growth inhibition, stronger effect = higher value
Procedure, shortened: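 A genetically defined yeast mutant impaired in DNA damage repair was treated with test compounds, then its growth was measured against cultures receiving vehicle alone.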

[17] = at 5.0 µM (retest, dose inferred, filed as 0.5)
[18] = at 50.0 µM (retest, dose inferred, filed as 5.0)

Measured: growth inhibition

CC(=O)Nc1ccc(SC(C)=O)cc1
inactive: [1]; at 1.2 µM 0% | [1]; at 3.7 µM -21% | [1]; at 11.0 µM -2% | [1]; at 33.0 µM 58% | [2]; at 1.2 µM -36% | [2]; at 3.7 µM -30% | [2]; at 11.0 µM -18% | [2]; at 33.0 µM 43% | [3]; at 1.2 µM -29% | [3]; at 3.7 µM -22% | [3]; at 11.0 µM -6% | [3]; at 33.0 µM -1% | [3]; at 100.0 µM 29% | [4]; at 1.2 µM -55% | [4]; at 3.7 µM -45% | [4]; at 11.0 µM -32% | [4]; at 33.0 µM 44% | [5]; at 1.2 µM -29% | [5]; at 3.7 µM -4% | [5]; at 11.0 µM 7% | [5]; at 33.0 µM 59% | [6]; at 1.2 µM -41% | [6]; at 3.7 µM -45% | [6]; at 11.0 µM -9% | [6]; at 33.0 µM 62% | [6]; at 50.0 µM 56.8% | [7]; at 1.2 µM -27% | [7]; at 3.7 µM -38% | [7]; at 11.0 µM -5% | [7]; at 33.0 µM 56% | [8]; [17] -6% | [8]; at 50.0 µM 60.6% | [9]; at 1.2 µM -5% | [9]; at 3.7 µM -17% | [9]; at 11.0 µM 12% | [9]; at 33.0 µM 47% | [10]; [17] 44% | [10]; at 50.0 µM 66.7% | [11]; at 1.2 µM -25% | [11]; at 3.7 µM -6% | [11]; [17] 18% | [11]; at 11.0 µM 0% | [11]; at 33.0 µM 63% | [11]; at 50.0 µM 55.6% | [12]; at 1.2 µM -22% | [12]; at 3.7 µM -23% | [12]; at 11.0 µM -10% | [12]; at 33.0 µM 54% | [13]; at 1.2 µM -25% | [13]; at 3.7 µM -26% | [13]; at 11.0 µM 6% | [13]; at 33.0 µM 54% | [14]; at 1.2 µM -30% | [14]; at 3.7 µM -9% | [14]; at 11.0 µM 10% | [14]; at 33.0 µM 65% | [15]; [17] 60% | [16]; at 1.2 µM -28% | [16]; at 3.7 µM -10% | [16]; at 11.0 µM -4% | [16]; at 33.0 µM 52%
active: [1]; at 100.0 µM 86% | [2]; at 100.0 µM 85% | [4]; at 100.0 µM 86% | [5]; [17] 80% | [5]; [18] 100% | [5]; at 50.0 µM 70.7% | [5]; at 100.0 µM 86% | [6]; [17] 72% | [6]; [18] 100% | [6]; at 100.0 µM 86% | [7]; at 100.0 µM 88% | [8]; [18] 78% | [9]; at 100.0 µM 85% | [10]; [18] 85% | [11]; [18] 77% | [11]; at 100.0 µM 87% | [12]; at 100.0 µM 88% | [13]; at 100.0 µM 86% | [14]; at 100.0 µM 88% | [15]; [18] 100% | [15]; at 50.0 µM 72.3% | [16]; at 100.0 µM 84%

BrCC[P+](c1ccccc1)(c1ccccc1)c1ccccc1
inactive: [1]; at 1.2 µM -39% | [1]; at 3.7 µM -45% | [1]; at 11.0 µM 58% | [2]; at 1.2 µM -60% | [2]; at 3.7 µM -56% | [2]; at 11.0 µM -4% | [3]; at 1.2 µM -44% | [3]; at 3.7 µM -47% | [3]; at 11.0 µM 19% | [4]; at 1.2 µM -61% | [4]; at 3.7 µM -53% | [4]; at 11.0 µM -7% | [5]; at 1.2 µM -36% | [5]; at 3.7 µM -30% | [5]; [17] 19% | [5]; at 11.0 µM 54% | [6]; at 1.2 µM -74% | [6]; at 3.7 µM -63% | [6]; [17] 16% | [6]; at 11.0 µM 14% | [7]; at 1.2 µM -32% | [7]; at 3.7 µM -52% | [7]; at 11.0 µM -16% | [8]; [17] 49% | [9]; at 1.2 µM -21% | [9]; at 3.7 µM -22% | [9]; at 11.0 µM 2% | [10]; [17] 43% | [11]; at 1.2 µM -70% | [11]; at 3.7 µM -32% | [11]; [17] 47% | [11]; at 11.0 µM 32%
active: [1]; at 33.0 µM 94% | [1]; at 100.0 µM 96% | [2]; at 33.0 µM 96% | [2]; at 100.0 µM 98% | [3]; at 33.0 µM 88% | [3]; at 100.0 µM 95% | [4]; at 33.0 µM 94% | [4]; at 100.0 µM 98% | [5]; at 33.0 µM 94% | [5]; [18] 97% | [5]; at 50.0 µM 84.7% | [5]; at 100.0 µM 95% | [6]; at 33.0 µM 95% | [6]; [18] 98% | [6]; at 50.0 µM 90.2% | [6]; at 100.0 µM 97% | [7]; at 33.0 µM 94% | [7]; at 100.0 µM 97% | [8]; [18] 99% | [8]; at 50.0 µM 87% | [9]; at 33.0 µM 90% | [9]; at 100.0 µM 95% | [10]; [18] 98% | [10]; at 50.0 µM 73.8% | [11]; at 33.0 µM 93% | [11]; [18] 98% | [11]; at 50.0 µM 87.8% | [11]; at 100.0 µM 97%
